High-throughput results deposited in PubChem by The Scripps Research Institute Molecular Screening Center.
Sampled rows, rich in hits. Any-hit rate of the full collection: about 1.7%.
ZTA DNA inh: blocks Epstein-Barr virus ZTA, an EBNA-1 counter-screen | inhibition, % at 11 µM | ZTA-DNA binding, fluorescence polarization | actives 0.15% (n = 320,000) | P03206; in the data active = inhibition above about 33%
GSTO1 counter: GSTO1 inhibition, counter-screen for RBBP9 inhibitors; P78417; recombinant GSTO1, activity-based probe fluorescence polarization; inhibition, % at 5.96 µM; actives 1.1% (n = 300,000); AID 1974;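 active = inhibition above the campaign mean inhibition plus 3 SD, cut at about 35% in these data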;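 note: 0% = GSTO1-1 with DMSO and 100% = wells lacking GSTO1-1 enzyme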
LYPLA2 inh: blocks human lysophospholipase 2, a PME1 counter-screen | recombinant LYPLA2, FP-Rh probe fluorescence polarization | actives 0.38% (n = 320,000) | AID 2177 | O95372 | inhibition, % at 5.9 µM;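 active = inhibition above the screen-wide mean plus 3 SD, limit set per campaign, cut at about 26% in these data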;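 note: 0% = LYPLA2 with DMSO and 100% = wells lacking LYPLA2 enzyme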
Target sequence (O95372 whole entry, looked up): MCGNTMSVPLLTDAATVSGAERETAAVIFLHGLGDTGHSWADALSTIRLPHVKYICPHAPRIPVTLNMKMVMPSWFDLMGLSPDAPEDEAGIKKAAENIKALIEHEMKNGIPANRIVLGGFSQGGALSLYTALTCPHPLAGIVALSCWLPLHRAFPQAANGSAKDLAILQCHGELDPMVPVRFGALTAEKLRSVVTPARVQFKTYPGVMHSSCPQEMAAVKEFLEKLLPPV
LYPLA1 counter: blocks human lysophospholipase 1, a PME1 counter-screen; recombinant LYPLA1, FP-Rh probe fluorescence polarization; inhibition, % at 5.9 µM; actives 0.16% (n = 320,000); AID 2174;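 active = inhibition above the mean of all tested compounds plus 3 SD, set per campaign, cut at about 14% in these data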;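 note: inhibitors block serine hydrolase probe labeling of LYPLA1 so polarization falls; 0% = enzyme with DMSO and 100% = wells lacking LYPLA1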
Target sequence (O75608 whole entry, looked up): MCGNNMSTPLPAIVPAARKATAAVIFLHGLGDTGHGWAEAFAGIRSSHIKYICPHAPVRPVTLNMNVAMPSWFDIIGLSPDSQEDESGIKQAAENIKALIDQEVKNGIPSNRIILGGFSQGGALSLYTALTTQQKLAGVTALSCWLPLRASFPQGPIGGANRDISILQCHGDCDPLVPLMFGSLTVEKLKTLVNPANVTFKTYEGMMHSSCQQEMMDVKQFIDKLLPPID
EBNA-1 inh: blocks EBNA-1 binding to DNA | EBNA-1 DNA binding, fluorescence polarization | inhibition, % at 14.8 µM | actives 0.34% (n = 300,000) | AID 1950; in the data active = inhibition above about 28%
PAD4 FP inh: PAD4 (human) enzyme inhibition; Q9UM07; inhibition, % at 6.36 µM; recombinant PAD4, RCA probe fluorescence polarization; actives 0.41% (n = 330,000);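 active = percent inhibition above a cutoff equal to the mean of all tested compounds plus 3 SD, cut at about 15% in these data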;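 note: 0% = PAD4 with RCA probe and DMSO and 100% = probe without PAD4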
EBNA-1 inh conf: EBNA-1 (EBV) inhibition, confirmation. inhibition, % at 14.8 µM. shares compounds with EBNA-1 inh. actives 35% (n = 830). Recombinant EBNA-1 DBD, Cy5-DNA fluorescence polarization;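 active = mean inhibition across replicates above a set limit taken from the earlier primary screen, cut at about 28% in these data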;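 note: plate controls were EBNA-1 protein with DMSO for no effect and wells lacking EBNA-1 for full effect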
ZTA DNA inh trip: blocks Epstein-Barr virus ZTA in triplicate, EBNA-1 counter-screen | shares compounds with EBNA-1 inh | Zta-ZRE DNA binding, Cy5 fluorescence polarization | 830 tested, under 10 active | inhibition, % at 11.1 µM;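 active = mean inhibition over triplicates above a set limit taken from the primary EBNA-1 screen, cut at about 37% in these data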;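 note: purified full length Zta protein with Cy5 labeled ZRE DNA probe; 0% = Zta with DMSO and 100% = wells lacking Zta protein; inhibitors lower polarization by freeing the labeled DNA probe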
* hit, by the source's call; / = no result given; + = active, no number.

SMILES	ZTA DNA inh	GSTO1 counter	LYPLA2 inh	LYPLA1 counter	EBNA-1 inh	PAD4 FP inh	EBNA-1 inh conf	ZTA DNA inh trip
CN1CCC(OC(=O)c2cccc(Cl)c2)CC1	8	5	0	-4	-8	-5	/	/
C#CCOCCOCCOCCNc1nc(N2CCN(C(=O)CCCCCCCCCCNC(=O)Cn3cc(C[C@@H](C)O)nn3)CC2)nc(N2CCN(C(=O)CCCCCCCCCCNC(=O)[C@@H](CCC(=O)O)n3cc(CCCCCN)nn3)CC2)n1	12	-5	13	-2	4	0	/	/
O=C(Cn1nc(-c2ccc3c(c2)OCCO3)ccc1=O)Nc1cccc(NC(=O)c2ccccn2)c1	1	-11	-7	-2	41*	0	43*	12
Cc1cc2nc(-c3cccc(NC(=O)c4ccc(Br)o4)c3)oc2cc1C	2	-16	-18	-11	51*	0	15	-2
CC(=O)Nc1ccc(S(=O)(=O)N2CCN(Cc3nc4sc(C)c(C)c4c(=O)[nH]3)CC2)cc1	0	-8	-2	0	27*	2	55*	0
Cc1nn(C)c(NC(=O)c2ccc(Cl)cc2Cl)c1Br	-12	5	0	0	-5	-1	/	/
NC(=O)c1sc2nc(-c3ccco3)ccc2c1N	11	2	-5	-3	4	-8	/	/
Cc1ccc(C)c(N2CCN(C(=O)c3ccc(N4CCCC4=O)cc3)CC2)c1	16	5	1	5	5	6	/	/
O=C(CN(c1ccccc1)S(=O)(=O)c1ccc(Cl)cc1)Nc1cccnc1	-3	-4	2	-2	-3	-4	/	/
CCCN(Cc1cc(=O)[nH]c2ccccc12)C(=O)CC	12	1	-3	-4	-3	2	/	/
CCOc1ccc(NC(=O)CCC(=O)NNC(=O)COc2ccc(C)cc2Br)cc1	11	1	0	-1	51*	-2	99*	11
Cc1nc2nc(-c3ccccc3)nn2c(C)c1C	-3	8	-3	0	+	-1	2	-3
CCOc1ccccc1N(CC(=O)Nc1ccc(OC)cc1)S(=O)(=O)c1ccccc1	-12	2	4	0	28*	-4	-3	-3
O=C1COc2ccc(C(=O)COC(=O)C3CCN(S(=O)(=O)c4cccs4)CC3)cc2N1	16	5	12	1	35*	0	18	-2
Cc1ccccc1NC(=O)Cn1c(=O)n(Cc2ccccc2)c(=O)c2c(C)c(C)sc21	2	-5	-1	-2	37*	2	26	-4
Oc1ccccc1C1CCCCC1c1ccccc1 (stereo not drawn)	1	-7	-6	-4	2	-1	/	/
COc1cc(C2C(C#N)=C(N)Oc3n[nH]c(-c4ccncc4)c32)cc(OC)c1OC (stereo not drawn)	15	7	3	-1	9	11	/	/
CC(=O)Nc1ccc(S(=O)(=O)NCCC(=O)NCCOc2ccccc2)cc1	-3	/	3	1	/	3	/	/
COc1ccc(/C=C2\SC(=S)N(CC3CCCO3)C2=O)cc1 (stereo not drawn)	-7	14	6	0	-7	-3	/	/
COc1ccccc1Nc1ncc(C(=O)N2CCC(C(N)=O)CC2)c2ccccc12	6	-1	0	1	6	-1	/	/
C[C@H](NC(=O)CCC1CCC(=O)N1)c1ccccc1 (stereo partly drawn)	7	4	-1	-4	5	5	/	/
COc1cccc(N2CCN(S(=O)(=O)c3ccc(-c4cnc(C5CC5)o4)cc3)CC2)c1	-5	0	2	3	91*	-9	84*	2
O=C(N/N=C\c1ccc(CNS(=O)(=O)c2ccc(Cl)cc2)o1)C(=O)Nc1ccc(Oc2ccccc2)cc1	7	-4	-5	1	29*	-4	30*	-1
N#CCCN(C(=O)COC(=O)CCNS(=O)(=O)c1ccccc1)c1ccccc1	-6	/	5	4	/	1	/	/
O=C(CCSc1nc2ccccc2s1)N/N=C/c1c(O)ccc2ccccc12	21	0	-11	-11	48*	3	6	8
COc1ccc(-c2ncn(CCC#N)c2[N+](=O)[O-])cc1	16	5	3	-1	10	-4	/	/
